Potency and activity change, negative = inhibition data for 40 compounds are collected here from PubChem BioAssay (Tox21).

Inconclusive results are not listed. A call without a number means that no potency is given here. A number with no mark means an inactive call. Active and inactive are the calls of the source. The call rests on the fitted dose curve; in most records, active means well fitted inhibition curve with a large enough effect in the signal ratio in the repeat runs, with a control signal flat; inconclusive means weak or mixed curves, or effect the other way; inactive means flat fitted curve, though single readings scatter; the % refers to the signal ratio.

Sequence of D(2) dopamine receptor (Homo sapiens) (P14416 whole entry, looked up): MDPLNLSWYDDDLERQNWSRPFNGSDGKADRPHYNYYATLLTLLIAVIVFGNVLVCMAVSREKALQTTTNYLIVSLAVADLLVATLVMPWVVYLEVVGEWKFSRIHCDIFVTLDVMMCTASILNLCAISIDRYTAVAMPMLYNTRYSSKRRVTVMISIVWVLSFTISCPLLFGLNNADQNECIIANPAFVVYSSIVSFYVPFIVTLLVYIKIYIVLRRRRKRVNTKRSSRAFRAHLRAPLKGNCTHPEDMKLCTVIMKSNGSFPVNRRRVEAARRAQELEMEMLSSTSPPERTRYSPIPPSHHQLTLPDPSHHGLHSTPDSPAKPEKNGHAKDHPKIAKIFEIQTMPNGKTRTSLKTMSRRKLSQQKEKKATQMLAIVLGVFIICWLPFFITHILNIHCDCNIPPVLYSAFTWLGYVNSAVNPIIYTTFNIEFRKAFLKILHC

For the assay, the target named is D(2) dopamine receptor (Homo sapiens) (UniProt P14416). Nature of the assay: Dopamine D2 receptor (DRD2) small molecule antagonists, cell-based qHTS assay (AID 1963595). The following applies: HEK293-DRD2 cAMP HTRF antagonist mode; series mostly up to 92.4 µM. An excerpt:
National Center for Advancing Translational Sciences [NCATS]
Division of Preclinical Innovation [DPI]
U.S. Environmental Protection Agency [EPA]
National Institutes of Environmental Health Sciences [NIEHS]
National Toxicology Program [NTP]
U.S. Food and Drug Administration [FDA]
DRD2 is the D2 subtype of the dopamine receptor, which is coupled to Gi subtype of G protein-coupled receptor. This G protein-coupled receptor inhibits adenylyl cyclase activity. The DRD2-HEK293 cell line stably expressing D2 dopamine receptor can be used for screening agonists and antagonists of interactions between D2 and its ligands. The Hek293-DRD2 cAMP assay is based on HTRF technology. It measures changes of cAMP accumulation in response to Gi coupled GPCR activation or inhibition.
Tox21 Assay Protocol Summary:
DRD2-Hek293 cells were dispensed at 600 cells/3uL/well in 1536-well white plates using a Multidrop Dispenser. After the assay plates were incubated at a 37 C/5% CO2 incubator for 24 h, 1 uL of Ro20-1724 at final concentration of 0.1 mM was transferred to the assay plate by a Flying Reagent Dispenser. Following Ro20-1724 addition, 23 nL of compound dissolved in DMSO, positive controls or DMSO only was added to the assay plates via Wako pintool station. The assay plates were incubated at room temperature for 10 min. Next, 1 uL of mixture of NKH477 (final concentration at 200 nM) and quinpirole (final concentration at 12 nM) was added into the plates. After the assay plates were incubated at room temperature for an additional 30 min, 2.5 ul/well of cAMP-d2 and 2.5 ul/well of anti-cAMP-cryptate were added respectively into the assay plates using a Flying Reagent Dispenser. The plates were incubated at room temperature for 1 h. The fluorescence intensity in the plates was measured at 340 nm excitation and 665 & 620 nm emission by an Envision plate reader.
A general note: In qHTS, concentration-response curves come from the screen itself.
Consider `CC(Cl)CN(C)C` (stereo not given), for which the Potency entry is “inactive”.
Still for that read-out and setting: the entry for `CN/C(=N\[N+](=O)[O-])NCC1CCOC1` (stereo not given) is “inactive”.
On the same count and under the same terms, as for `CSSC`, the entry is “inactive”.
Take `ClC(Cl)C(Cl)Cl`: the Potency result is “inactive”.
Same read-out and setting: as for `CCC(C)c1cccc(C(C)CC)c1O` (stereo not given), the entry is “inactive”.
Still for that read-out and setting: the entry for `CC[N+]1(C)CCCC(OC(=O)C(O)(c2ccccc2)c2ccccc2)C1` (stereo not given) is “inactive”.
Still for that read-out and setting: as for `O=C(N[C@H](c1ccccc1)[C@@H]1CN2CCC1CC2)c1c(Cl)ccc(C(F)(F)F)c1Cl`, the entry is “inactive”; as for `FC(F)OC(F)(F)C(F)Cl` (stereo not given), “inactive”; as for `COc1ccc(C(=O)c2c(C)n(CCN3CCOCC3)c3ccccc23)cc1`, “inactive”.
As for `Cc1ccc(OP(=O)(Oc2ccccc2)Oc2ccccc2)cc1`, the Potency entry is “inactive”.
The same measure, in the same setting: the entry for `Cc1cnc2c(C(=O)O)c(Cl)ccc2c1` is “inactive”; for `CCOP(=S)(OCC)SCCl` it is “inactive”.
Take `Clc1ccccc1N1CCNCC1`: the Potency entry is “inactive”.
On the same count and under the same terms, as for `CC(=O)[O-].[Tl+]`, the entry is “inactive”; as for `C=COC(C)=O`, “inactive”; as for `COP(N)(=S)OC`, “inactive”.
In the case of `CC(=O)[O-].CC(=O)[O-].O.O.O.[Pb+2]`, the Potency result was “inactive”.
Same read-out and setting: as for `C#C[C@]1(O)CC[C@H]2[C@@H]3CCC4=CC(=O)CCC4=C3C=C[C@@]21CC`, the entry is “inactive”.
Same read-out and setting: the entry for `c1csc(-c2ccc(-c3cccs3)s2)c1` is “inactive”; for `Cc1nnc2n1-c1sc(CCC(=O)N3CCOCC3)cc1C(c1ccccc1Cl)=NC2` it is “inactive”; for `CN1C(=O)CN=C(c2ccccc2)c2cc([N+](=O)[O-])ccc21` it is “inactive”.
On the same count and under the same terms, as for `O=[N+]([O-])c1ccc2ccc3cccc4ccc1c2c34`, the entry is “inactive”; as for `N#CC(O)c1ccccc1` (stereo not given), “inactive”.
Regarding `Cc1ccc2nc3sc(=O)sc3nc2c1`, the activity change, negative = inhibition is 0.198% [at 18.9 µM].
Consider `COC(=O)c1ccccc1S(=O)(=O)NC(=O)N(C)c1nc(C)nc(OC)n1`, for which the Potency result was “inactive”.
Consider `COP(=S)(OC)Oc1cc(Cl)c(I)cc1Cl`, for which the Potency entry is “inactive”.
The same measure, in the same setting: the entry for `CCOC(=O)OC1=C(c2cc(C)ccc2C)C(=O)NC12CCC(OC)CC2` (stereo not given) is “inactive”; for `CC(C)CC(C)N` (stereo not given) it is “inactive”; for `Cc1ncc(C[n+]2csc(CCO)c2C)c(N)n1` it is “inactive”.
For `O=[N+]([O-])c1ccc2c3c(cccc13)CC2`, the Potency entry is “inactive”.
In the case of `CCC(C)(C)O`, the Potency result was “inactive”.
Regarding `O=C(O)c1cccc(Cl)c1`, the Potency result is “inactive”.
With `CC(C)[C@@H](Nc1ccc(C(F)(F)F)cc1Cl)C(=O)OC(C#N)c1cccc(Oc2ccccc2)c1` (stereo not given in full), the Potency entry is “inactive”.
Same read-out and setting: as for `Cn1sc(Cl)cc1=O`, the entry is “inactive”.
As to `Cc1ccc2c(c1)C1CN(C)CCC1N2` (stereo not given), the activity change, negative = inhibition was -2.92% [at 18.9 µM].
Take `N#Cc1c(-c2ccc(Cl)cc2)[nH]c(C(F)(F)F)c1Br`: the Potency result was “inactive”.
Still for that read-out and setting: as for `CCc1cc2c(s1)-n1c(C)nnc1CN=C2c1ccccc1Cl`, the entry is “inactive”; as for `NC1=NC(=O)C(c2ccccc2)O1` (stereo not given), “inactive”.
On the same count and under the same terms, as for `O=CNC(N1CCN(C(NC=O)C(Cl)(Cl)Cl)CC1)C(Cl)(Cl)Cl` (stereo not given), the entry is “inactive”.
The same measure, in the same setting: the entry for `O=C1OC(=O)C2C1C1(Cl)C(Cl)=C(Cl)C2(Cl)C1(Cl)Cl` (stereo not given) is “inactive”.
